Active and inactive are the calls of the source. Rule for the calls: active = hit-call score of the fitted dose curve at least 0.9, where 1 is the maximum; inactive = score below 0.9.
How the values were obtained:
[1] = APR_HepG2_CellCycleArrest_24hr: Apredica 24-hour HepG2 Assay for Cell Cycle Arrest (AID 2282905); details: imaging, actives raise or lower the signal;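 note: cell cycle arrest scored as ratio of 2N to 4N nuclear DNA content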
How it was run: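 HepG2, 24 hr dosing, 10-pt 0.39–200 uM in duplicate, 0.5% DMSO. Fixed 3.7% formaldehyde, permeabilized 0.5% Triton X-100, Hoechst 33342 2 ug/mL. Imaged 20x; nuclear DNA content quantified; bidirectional fit vs DMSO.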

[2] = APR_HepG2_NuclearSize_24hr: Apredica 24-hour HepG2 Assay for Nuclear Size (AID 2282907); details: high-content imaging, actives raise or lower the signal
How it was run: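 HepG2, 24 hr dosing, 10-pt 0.39–200 uM, duplicates, 0.5% DMSO final; 3.7% formaldehyde fix, 0.5% Triton X-100; Hoechst 33342 nuclear stain; ArrayScan HCS, Cell Cycle analysis → nuclear size; bidirectional fit vs DMSO.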

[3] = APR_HepG2_CellLoss_24hr: Apredica 24-hour HepG2 Assay for Cell Loss (AID 2282908); details: high-content imaging
How it was run: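 10-pt dose, 0.39–200 uM, n=2/plate; DMSO 0.5% v/v final as negative control. Fix 3.7% formaldehyde 30 min RT, permeabilize 0.5% Triton X-100, stain Hoechst 33342 2 ug/mL, image 20x. Nuclear count, bidirectional fit vs DMSO.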

[4] = APR_HepG2_MicrotubuleCSK_24hr: Apredica 24-hour HepG2 Assay for Microtubule CSK Stabilty (AID 2282909); details: HepG2 microtubule cytoskeleton imaging, actives raise or lower the signal
How it was run: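 Human liver HepG2, 24 h dosing, 0.39–200 uM ×10 conc, dup, 0.5% DMSO. 3.7% formaldehyde fix, 0.5% Triton perm, anti-alpha-tubulin (1:200)/Cy5 secondary + Hoechst. HCS imaging, 6 fields/well; gain/loss fit vs DMSO.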

[5] = APR_HepG2_MitoticArrest_24hr: Apredica 24-hour HepG2 Assay for Mitotic Arrest (AID 2282910); details: high-content imaging, actives raise or lower the signal
How it was run: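 HepG2 cells, 24 h exposure at 0.39-200 uM (10 concentrations, duplicate, 0.5% DMSO). Fixed, stained for phospho-histone H3 with Hoechst; imaged by high-content microscopy, bidirectional fit versus DMSO.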

[6] = APR_HepG2_MitoMembPot_24hr: Apredica 24-hour HepG2 Assay for Mitochondrial Membrane Potential (AID 2282911); details: imaging, actives raise or lower the signal
How it was run: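 Mitochondrial dye uptake (MitoTracker Red CMXRos, 250 nM, 30 min pre-fixation) in HepG2 after 24 hr compound exposure, 0.39–200 uM; ArrayScan images at 20x, activity fitted in both directions relative to DMSO.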

[7] = APR_HepG2_MitoMass_24hr: Apredica 24-hour HepG2 Assay for Mitochondrial Mass (AID 2282912); details: high-content imaging, actives raise or lower the signal
How it was run: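 Mitochondrial mass is read as MitoTracker Red fluorescence intensity from automated imaging, with bidirectional curve fitting relative to DMSO. HepG2 cells received compound (0.39–200 uM, 0.5% DMSO final) for 24 hr and were dye-loaded (250 nM, 30 min) before formaldehyde fixation.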

[8] = APR_HepG2_p53Act_24hr: Apredica 24-hour HepG2 Assay for p53 Activation (AID 2282913); details: high-content imaging, actives raise or lower the signal;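 note: p53 protein immunofluorescence averaged per cell in HepG2 with Hoechst nuclei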
How it was run: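 Following 24 hr dosing of HepG2 at 0.39–200 uM, the cells undergo formaldehyde fixation, Triton permeabilization and multiplexed antibody labeling that includes p53 (Cy5). Signal from the imaging is referenced to DMSO solvent controls.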

[9] = APR_HepG2_CellCycleArrest_72hr: Apredica 72-hour HepG2 Assay for Cell Cycle Arrest (AID 2282914); details: high-content imaging, actives raise or lower the signal
How it was run: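 Using multiplexed high-content imaging, HepG2 nuclei stained with Hoechst 33342 (2 ug/mL) were analysed for DNA content after fixation and permeabilization. Treatment lasted 72 hr across 0.39–200 uM in duplicate with final DMSO 0.5% v/v; DMSO served as negative control.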

[10] = APR_HepG2_CellLoss_72hr: Apredica 72-hour HepG2 Assay for Cell Loss (AID 2282915); details: high-content imaging
How it was run: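 HepG2 cells exposed 72 h to compound at 0.39–200 uM (10 concentrations, duplicate) in 0.5% DMSO. Fixed with 3.7% formaldehyde and Hoechst 33342-stained. Imaged at 20x; nuclear count gives cell number, fitted bidirectionally versus DMSO.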

Measured: AC50

O=C1CCCCCN1
inactive: all assays above

CC[C@H]1OC(=O)[C@H](C)[C@@H](O[C@H]2C[C@@](C)(OC)[C@@H](O)[C@H](C)O2)[C@H](C)[C@@H](O[C@@H]2O[C@H](C)C[C@H](N(C)C)[C@H]2O)[C@](C)(O)C[C@@H](C)C(=O)[C@H](C)[C@@H](O)[C@]1(C)O
inactive: all assays above

COC(=O)c1ccccc1O
inactive: all assays above

COCCOCCOCCOC
inactive: all assays above

Cn1cnc([N+](=O)[O-])c1Sc1ncnc2nc[nH]c12
active: [10] 44.8 µM
inactive: all other assays above

CN(C)c1ccc(N=NS(=O)(=O)O)cc1
active: [1] 86.9 µM | [9] 54.3 µM | [10] 71.7 µM
inactive: all other assays above
